According to PubChem BioAssay (NCATS):
Results filed as inconclusive are left out. The source made the active and inactive calls. The call rests on the fitted dose curve; in most records, active means well fitted inhibition curve with a large enough effect; inconclusive means small, poorly fitted or top-dose-only effect; inactive means flat fitted curve, though single readings scatter.

Test: qHTS of Trypanosoma Brucei Inhibitors: LOPAC Validation (AID 624147); further: 0% is about no effect
Details: purified enzyme assay, luminescence, 45 min; series mostly up to 57.5 µM; activity change, negative = inhibition: at the top concentration
Text: Members of the Trypanosomatidae family of parasitic protozoans cause a spectrum of diseases throughout the tropical and subtropical world. Sleeping sickness, caused by two subspecies of Trypanosoma brucei, is endemic to areas of sub-Saharan Africa, while Chagas' disease, a manifestation of Trypanosoma cruzi infection, is prevalent throughout Central and South America. In addition, many species of Leishmania are responsible for a range of cutaneous and visceral diseases, causing ulcers, destructive lesions and kalaazar, a lethal infection of the viscera. These diseases cause severe public health and economic burdens on populations that are often already caught in a tragic cycle of poverty, poor nutrition and disease. Collectively, parasites of the trypanosomatid family infect 30 million people worldwide (~500 million live in endemic areas), and account for ~130K deaths annually. Existing treatments have developed little in the past 50 years, and suffer from toxicity, poor efficacy and resistance; the goal of this project is to develop lead drugs that will be suitable for entry into pre-clinical trials.
Glycolysis in axenically cultured T. cruzi, representing the intracellular pathogenic stage, is also essential for these parasites. {Engel, 1987} This project aims to discover and optimize selective inhibitors of the glycolytic enzyme pyruvate kinase (PYK) from Trypanosoma brucei, the parasite that causes sleeping sickness. […] Trypanosomatid PYKs show significant differences from their human counterparts including only 47-50% sequence identity and different allosteric and activation properties.{Callens, 1992} To this end, a qHTS was done against the MLSMR to discover inhibitors.
NIH Molecular Libraries Probe Production Network [MLPCN]
NIH Chemical Genomics Center [NCGC]
PI Name: Malcolm Walkinshaw, University of Edinburgh
2 uL of TbPYK/substrate buffer (columns 1-3, 5-48) are dispensed into Greiner white solid bottom 1536-well assay plates; column 4 receives only TEA buffer as 0x TbPYK controls. Compounds are then transferred via Kalypsys pin tool equipped with 1536-pin array (10 nL slotted pins, V&P Scientific, San Diego, CA). Following addition of compound, 2 uL of ADP (130 uM final concentration, all columns) is added to initiate the reaction. The plates are then incubated at room temperature for 45 minutes. Kinase-Glo Plus reagent is added (3 uL) and plates incubated for 10 minutes, before being transferred to a ViewLux high-throughput CCD imager (PerkinElmer) wherein single end-point measurements of luminescence are acquired using a clear filter. All reagents are diluted in an assay buffer consisting of 50 mM TEA (pH 7.2), 100 mM KCl, 10 mM MgCl2, 0.05% BSA and 0.01% Tween-20.
All screening operations will be performed on a fully integrated robotic system (Kalypsys, San Diego, CA) containing one RX-130 and two RX-90 anthropomorphic robotic arms (Staeubli, Duncan, SC). Library plates will be screened starting from the lowest and proceeding to the highest concentration. Vehicle-only plates, with DMSO being pin-transferred to columns 5-48, will be inserted uniformly at the beginning and the end of each library in order to monitor and record any shifts in the background, which can be affected by reagent dispensers or loss in enzyme activity over time. Screening data will be corrected, normalized, and concentration-effect relationships will be derived by using publicly-available curve fitting algorithms developed in-house (http://ncgc.nih.gov/pub/openhts).

Row | Compound | activity change, negative = inhibition
1 | COc1ccc2c(c1)/C(=C/c1cnc[nH]1)C(=O)N2 | -15.5% (inactive)
2 | CN1CCC(c2c[nH]c3ccc(O)cc23)CC1 | -5.59% (inactive)
3 | NCC(CP(=O)(O)O)c1ccc(Cl)cc1 (stereo not given) | -8.22% (inactive)
4 | Oc1ccc2c3c1O[C@H]1c4[nH]c5ccccc5c4C[C@@]4(O)C(C2)N(CC2CC2)CCC314 (stereo not given in full) | -10.8% (inactive)
5 | NCCCP(=O)(O)O | -13.9% (inactive)
6 | CCN(CCCl)Cc1ccccc1Br | -8.51% (inactive)
7 | CC(N)[C@H](O)c1ccc(O)c(O)c1 (stereo not given in full) | -7.1% (inactive)
8 | N[C@@H](CCl)C(=O)O | 1.38% (inactive)
9 | CCS(=O)(=O)Nc1cccc(C(=C2CCCCC2)c2cnc[nH]2)c1 | -14.3% (inactive)
10 | CC(=O)NBr | 7.8% (inactive)
11 | CCCC[N+]1(C)C2CC(OC(=O)[C@H](CO)c3ccccc3)CC1C1OC12 (stereo not given in full) | 1.03% (inactive)
12 | C[C@@H]1O[C@@H](O[C@H]2C[C@@H](O)[C@]3(CO)[C@@H]4C(CC[C@]3(O)C2)[C@@]2(O)CC[C@H]([C@@H]3COC(=O)C3)[C@@]2(C)C[C@H]4O)[C@H](O)[C@H](O)[C@H]1O (stereo not given in full) | -11.7% (inactive)
13 | NC(N)=NOCC[C@H](N)C(=O)O | -10% (inactive)
14 | COc1ccc2c(c1O)-c1cccc3c1[C@@H](C2)N(C)CC3 | -3.91% (inactive)
15 | CCCN(CCC)CCc1c[nH]c2ccc(C(N)=O)cc12 | -2.22% (inactive)
16 | C[C@@H]1O[C@H](C[N+](C)(C)C)CS1 | -13.1% (inactive)
17 | N[C@@H](Cn1ccc(=O)[nH]c1=O)C(=O)O | -8.04% (inactive)
18 | NC(C(=O)O)c1cc(=O)[nH]o1 (stereo not given) | -5.55% (inactive)
19 | Nc1ccc(CCN2CCN(c3cccc(C(F)(F)F)c3)CC2)cc1 | 5.2% (inactive)
20 | NC(N)=Nc1ccc2[nH]c3c(c2c1)C[C@@]1(O)[C@H]2Cc4ccc(O)c5c4[C@@]1(CCN2CC1CC1)[C@H]3O5 | -10% (inactive)

Row | Compound | activity change, negative = inhibition
21 | CC12NC(Cc3ccccc31)c1ccccc12 (stereo not given) | -8.68% (inactive)
22 | C#CCN[C@H](C)Cc1ccccc1 | -5.02% (inactive)
23 | CNc1ccc2oc(C[C@H]3O[C@@]4(CC[C@H]3C)O[C@H]([C@H](C)C(=O)c3ccc[nH]3)[C@H](C)C[C@H]4C)nc2c1C(=O)O | -15.4% (inactive)
24 | NC(Cc1ccc(N(CCCl)CCCl)cc1)C(=O)O (stereo not given) | -7.58% (inactive)
25 | NNC(N)=O | -11.8% (inactive)
26 | COc1ccc(OC)c(C(O)C(C)N)c1 (stereo not given) | -2.66% (inactive)
27 | O=[N+]([O-])c1cc(O)c(O)c([N+](=O)[O-])c1 | -7.95% (inactive)
28 | C[C@H](N)Cc1cccc(C(F)(F)F)c1 | 3.91% (inactive)
29 | CP(=O)(O)C1=CCNCC1 | -14% (inactive)
30 | COC(=O)N1CCN(C(=O)Cc2ccc(Cl)c(Cl)c2)C(CN2CCCC2)C1 (stereo not given) | 5.78% (inactive)
31 | CC(N)Cc1c[nH]c2ccc(OCc3cccs3)cc12 (stereo not given) | -6.22% (inactive)
32 | CCNC(=O)[C@H]1O[C@@H](n2cnc3c(N)ncnc32)[C@H](O)[C@@H]1O | -9.47% (inactive)
33 | Cc1c2ccncc2c(C)c2c1[nH]c1ccccc12 | -9.43% (inactive)
34 | Cc1o[nH]c(=O)c1CC(N)C(=O)O (stereo not given) | -1.08% (inactive)
35 | COc1ccc2c(c1)C13CCCCC1C(C2)N(C)CC3 (stereo not given) | -6.56% (inactive)
36 | CCn1cnc2c(Nc3cccc(Cl)c3)nc(N[C@@H]3CCCC[C@@H]3N)nc21 | -5.06% (inactive)
37 | Cc1cc([C@@H]2CCCN2C)on1 | 6.15% (inactive)
38 | NC(CCCCCP(=O)(O)O)C(=O)O (stereo not given) | -2.95% (inactive)
39 | O=C1CC[C@@]2(O)C3Cc4ccc(O)c5c4C2(CCN3CC2CC2)[C@H]1O5 (stereo not given in full) | -12.5% (inactive)
40 | N=C(N)c1ccc(CS(=O)(=O)F)cc1 | 2.7% (inactive)
